Common to all, as to experiment: cross-linking mass spectrometry
The target in one test is CANX (UniProt P27824). Conditions: SIA, in cells.
The next test concerns the target HSPA9 (UniProt P38646). To be noted: SIA, in cells.
The next test deals with NCL (UniProt P19338). Conditions: SIA, in cells.
The target in the next test is ATP1A2 (UniProt P50993). To be noted: SIAB, in cells.
The next test deals with ARHGEF26 (UniProt Q96DR7). Conditions: SBAP;SIAB, in cells.
Another test has as its target CCT5 (UniProt P48643). Conditions: SBAP, in cells.
The next test deals with HGH1 (UniProt Q9BTY7). Conditions: SIA, in cells.
A further test deals with HSPE1 (UniProt P61604). Conditions: SIA, in cells.
The next test concerns the target MRE11 (UniProt P49959). To be noted: SIA, in cells.
The target in the next test is PMFBP1 (UniProt Q8TBY8). Conditions: SIAB, in cells.
The next test addresses RANGAP1 (UniProt P46060). Conditions: SIAB, in cells.
In the next test the target is SPTY2D1 (UniProt Q68D10). To be noted: SBAP;SIA, in cells.
Another test deals with AGK (UniProt Q53H12). Conditions: SBAP, in cells.
In another test the target is CCT2 (UniProt P78371). Conditions: in cells.
Another test concerns the target ACAD9 (UniProt Q9H845). To be noted: SIAB, in cells.
For the next test, the target named is CAPRIN1 (UniProt Q14444). Conditions: SBAP, in cells.
The target of another test is ASPM (UniProt Q8IZT6). Conditions: SIA, in cells.
In a further test the target is BOLA2 (UniProt Q9H3K6). To be noted: SBAP, in cells.
The target of the next test is HNRNPK (UniProt P61978). To be noted: SIAB, in cells.
Another test deals with AGL (UniProt P35573). To be noted: SIA, in cells.
The next test has as its target ADSS1 (UniProt Q8N142). Conditions: SIAB, in cells.
A further test concerns the target ATP5F1A (UniProt P25705). Conditions: SIA, in cells.
The target in another test is ATP5IF1 (UniProt Q9UII2). Conditions: SIA, in cells.
Another test deals with CKB (UniProt P12277). To be noted: SIA, in cells.
The target in the next test is EEF2 (UniProt P13639). Conditions: SIA, in cells.
The next test concerns the target ENO1 (UniProt P06733). To be noted: in cells.
The target in another test is FAS (UniProt P25445). Conditions: SIA, in cells.
A further test addresses HNRNPA1 (UniProt P09651). Conditions: SIA, in cells.
Another test concerns the target NEFL (UniProt P07196). To be noted: SIA, in cells.
The next test deals with NEFM (UniProt P07197). Conditions: SIA, in cells.
The next test concerns the target PKM (UniProt P14618). Conditions: SIA, in cells.
Another test addresses RACK1 (UniProt P63244). To be noted: SBAP, in cells.
The target in a further test is RIPK1 (UniProt Q13546). Conditions: SBAP, in cells.
Another test concerns the target RPL30 (UniProt P62888). To be noted: SBAP, in cells.
In another test the target is RPL9 (UniProt P32969). Conditions: SBAP, in cells.
The target in the next test is RPLP2 (UniProt P05387). Conditions: SIA, in cells.
A further test concerns the target RPS28 (UniProt P62857). Conditions: SBAP, in cells.
The target of another test is YWHAE (UniProt P62258). Conditions: SIAB, in cells.
For a further test, the target named is ATG5 (UniProt Q9H1Y0). Conditions: SBAP;SIA, in cells.
The target of a further test is ACAT1 (UniProt P24752). Conditions: SBAP;SIAB, in cells.
A further test concerns the target C1QBP (UniProt Q07021). Conditions: SIA, in cells.
The target in another test is PPOX (UniProt P50336). Conditions: SBAP, in cells.
Another test deals with TPI1 (UniProt P60174). Conditions: in cells.
In a further test the target is ATP6V1E1 (UniProt P36543). Conditions: SIAB, in cells.
In a further test the target is BUB3 (UniProt O43684). To be noted: SIA, in cells.

Turning to MIF, P14174, the cross-linked residues result with CANX is listed as “C81 - K170”; with HSPA9, “C81 - K206”; with NCL, “C81 - K398”.

Regarding ATP1A3, P13637, in the test with ATP1A2, the cross-linked residues entry is recorded as “C239 - K210”.

For the substance EEF2, P13639, the cross-linked residues result in the test with ARHGEF26 is given as “C567 - K214”; with CCT5, “C567 - K514”; with HGH1, “K512 - C51”; with HSPE1 it was “C693 - K56”; with MRE11, “C290 - K625”; with PMFBP1, “C567 - K2”. In addition, the cross-linked residues entry with RANGAP1 was “K159 - C303”; in the test with SPTY2D1, “C290 - K216”.

As to EIF3A, Q14152, in the test with AGK, the cross-linked residues result was “K632 - C34”.

Take PDCD5, O14737: the cross-linked residues result with CCT2 (SIAB) is recorded as “K66 - C535”.

Regarding TUBGCP3, Q96CW5, the cross-linked residues result in the test with ACAD9 is listed as “K57 - C179”.

As for GPD2, P43304, in the test with CAPRIN1, the cross-linked residues result is recorded as “K94 - C226”.

With SHMT2, P34897, the cross-linked residues result with ASPM is given as “C119 - K576”.

Take DDX5, P17844: the cross-linked residues result is reported as “C234 - K47” with BOLA2 and “C234 - K405” in the test with HNRNPK.

As for CNOT1, A5YKK6, in the test with AGL, the cross-linked residues entry is “C2345 - K1176”.

As for ADSS2, P30520, in the test with ADSS1, the cross-linked residues result is given as “C182 - K158”.

For the substance GAPDH, P04406, the cross-linked residues result in the test with ATP5F1A is “C247 - K531”; in the test with ATP5IF1, “C247 - K82”; in the test with CKB it was “K215 - C254”; with EEF2, “C247 - K318”; in the test with ENO1 (SBAP) it was “C247 - K80”; with ENO1 (SBAP;SIA), “C247 - K5”. Moreover, the cross-linked residues entry with FAS is recorded as “K215 - C304”; with HNRNPA1 it was “C247 - K350”; with HSPA9, “C247 - K206”; with HSPE1, “C247 - K56”; with NCL, “C247 - K398”; with NEFL, “C247 - K157”. Also, the cross-linked residues result is “C247 - K139” in the test with NEFM; “K215 - C49” in the test with PKM; “K61 - C207” with RACK1; “C247 - K627” with RIPK1; “K61 - C85” with RPL30; “K61 - C134” with RPL9. The cross-linked residues result with RPLP2 was “C247 - K21”; in the test with RPS28, “K215 - C27”; with YWHAE, “C247 - K50”.

Regarding ATG12, O94817, the cross-linked residues entry with ATG5 is reported as “C134 - K138”.

For the substance CCT4, P50991, the cross-linked residues result in the test with CCT2 (SBAP;SIA) is “C120 - K46”; in the test with CCT2 (SBAP;SIAB), “K55 - C395”; with CCT2 (SIAB), “C337 - K223”.

Consider HSPD1, P10809, for which the cross-linked residues entry is “K292 - C119” in the test with ACAT1; “K75 - C186” in the test with C1QBP; “K292 - C167” in the test with PPOX; “K133 - C218” with TPI1 (SBAP;SIA); “K75 - C218” in the test with TPI1 (SIA).

As for ATP6V1G1, O75348, in the test with ATP6V1E1, the cross-linked residues result is “C69 - K69”.

ZNF207, O43670: the cross-linked residues result in the test with BUB3 was “K31 - C129”.

These data come from PMC12701074.
